Experimental data as given in PubChem BioAssay AID1903 (Southern Research Specialized Biocontainment Screening …, 2009).
The campaign covered roughly 310,000 compounds. About 1,200 (0.39%) were called active. How the calls were made is not given here. These entries were drawn from the full list. Results with a measured potency or affinity are listed apart.

Molecular target: Large T antigen (Simian virus 40) (UniProt P03070)
Assay: TAg ATPase/helicase activity blockers – biochemical (AID 1903)
Settings: SV40 large T antigen ATPase/helicase inhibition assay; at 20 µM; stronger effect = higher value

Chain of Large T antigen (Simian virus 40) (P03070 whole entry, looked up): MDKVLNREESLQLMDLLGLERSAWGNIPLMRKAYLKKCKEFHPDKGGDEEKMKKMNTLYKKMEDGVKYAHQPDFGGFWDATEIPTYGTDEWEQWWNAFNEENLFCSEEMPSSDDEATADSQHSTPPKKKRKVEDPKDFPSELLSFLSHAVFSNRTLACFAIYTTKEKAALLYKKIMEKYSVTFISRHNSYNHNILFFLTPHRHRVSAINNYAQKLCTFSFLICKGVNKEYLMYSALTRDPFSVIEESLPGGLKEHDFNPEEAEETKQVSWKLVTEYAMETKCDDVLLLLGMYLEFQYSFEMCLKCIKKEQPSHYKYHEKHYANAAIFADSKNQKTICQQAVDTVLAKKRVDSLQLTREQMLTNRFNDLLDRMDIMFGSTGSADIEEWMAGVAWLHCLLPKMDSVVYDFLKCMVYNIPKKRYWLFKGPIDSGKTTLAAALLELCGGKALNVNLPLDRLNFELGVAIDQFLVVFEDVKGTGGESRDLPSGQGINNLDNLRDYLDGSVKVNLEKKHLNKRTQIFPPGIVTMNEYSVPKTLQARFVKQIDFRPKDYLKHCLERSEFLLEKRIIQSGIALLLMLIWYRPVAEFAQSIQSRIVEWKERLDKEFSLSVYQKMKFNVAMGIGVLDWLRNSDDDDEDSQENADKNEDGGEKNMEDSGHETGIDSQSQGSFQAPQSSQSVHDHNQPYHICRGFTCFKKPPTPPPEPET

inhibition, inactive:
Cc1cccc(-c2noc(CN(C)C(=O)COc3ccccc3)n2)c1 13.7%, Cc1nn(-c2ccccc2)c(C)c1C(=O)Nc1ccc(N2CCOCC2)cc1 26.7%, Cc1nn(-c2ccccc2)c(Cl)c1C(=O)Nc1ccc(N2CCOCC2)cc1 9.69%, C/C(CC(=O)Nc1ccc2c(c1)OCCO2)=N\NC(=O)c1ccc([N+](=O)[O-])cc1Cl 3.29%, C/C(CC(=O)Nc1ccc(N(C)C)cc1)=N\NC(=O)c1ccc([N+](=O)[O-])cc1 22.9%, C/C(CC(=O)NCc1ccco1)=N\NC(=O)c1ccc(Cl)cc1Cl 5.88%, C/C(CC(=O)Nc1ccc(N(C)C)cc1)=N\NC(=O)c1ccc(Cl)cc1 21.9%, Cc1nnsc1C(=O)N1CCCC(N2CCN(c3cccc(C(F)(F)F)c3)CC2)C1 (stereo not drawn) 12.9%, COCC(=O)Nc1ccc2c(c1)OCC(=O)N2Cc1ccccc1F 20.2%, CC(=O)N1CCN(CC(=O)O)CC1 5.47%, Cn1c(N)c(C(=O)Nc2ccccc2)c(=O)[nH]c1=O 5.18%, Cc1c(Cl)cccc1NC(=O)Cn1cc(C(F)(F)F)cc(Cl)c1=O 6.09%, O=C(CCNC(=O)Cn1ccc2ccccc2c1=O)NCCCN1CCN(c2ccccc2F)CC1 -2.74%, CCCNC(=O)Cn1sc2nc(C)cc(C)c2c1=O 8.82%, Cc1ccc(NC(=O)Cn2sc3nc(C)cc(C)c3c2=O)c(Cl)c1 5.12%, Cn1c2ccccc2c2cnn(CC(=O)NCCCN3CCN(c4ccccc4F)CC3)c(=O)c21 9.9%, COc1ccc(OC)c(CCNC(=O)Cn2nc(C)c3c(C)n(-c4ccccc4)nc3c2=O)c1 2.47%, O=C(c1cc([N+](=O)[O-])ccc1Cl)N1c2ccccc2Sc2ccccc21 3.02%, Cc1cc(C)cc(OCc2nnc(SCC(=O)NC3CC3)n2C)c1 -1.01%, CCOC(=O)N1CCC(N2C(=O)c3ccc(C(=O)NCCOC)cc3C2=O)CC1 5.99%, COc1cccc(NC(=O)Nc2cc(C)ccc2OC)c1 2.17%, CCCc1cc(=O)oc2cc(C)cc(OCC(=O)NCC(O)c3ccccc3)c12 (stereo not drawn) 12.5%, Cc1ccc(N2CC(=O)N(NC(=O)Nc3ccc(Cl)c(Cl)c3)CC2=O)cc1 13.8%, O=C(CCC(=O)N1CCN(Cc2ccccc2)CC1)Nc1nnc(C2CCCCC2)s1 13.1%, CSCCC(NC(N)=O)C(=O)Nc1cccc(S(=O)(=O)N2CCOCC2)c1 (stereo not drawn) 2.59%, O=C(CCCOc1ccc(Br)cc1)NNC(=O)c1ccncc1 26.4%, CCc1ccc(NC(=O)c2cc(-c3ccco3)on2)cc1 6.38%, O=C(CSc1cn(Cc2ccccc2)c2ccccc12)NCc1ccc(F)cc1 6.13%, C=CCn1c(SCC(=O)NCCCC)nc2scc(-c3ccco3)c2c1=O 32.9%, C=CCn1c(=S)[nH]c2scc(-c3ccc(C)o3)c2c1=O 7.5%, C=CCn1c(=S)[nH]c2scc(-c3cccs3)c2c1=O 9.96%, C=CCn1c(SCC(=O)N2CCOCC2)nc2scc(-c3ccco3)c2c1=O 22.1%, COc1cc(/C=C/[N+](=O)[O-])ccc1OC(=O)/C=C/c1ccc(F)cc1 17.2%, CC(C)CCN(CCC(C)C)CC(O)Cn1c2ccccc2c(=O)c2ccccc21 (stereo not drawn) 8.16%, CC(=O)c1cccc(NC(=S)NC(=O)c2ccccc2C)c1 -10%, COC(=O)CCCCCCCCCC[N+]1(C)CCCCC1 -2.24%, CC(=O)OCCCCCCCCCCC[N+]1(C)CCCCC1 27.6%, COc1cc([N+](=O)[O-])ccc1NC(=O)Nc1cnccn1 13.4%, Cc1[nH]n(-c2ccccc2)c(=O)c1C=Nc1ccc2[nH]c(=O)[nH]c2c1 19.5%, Nc1ccc(CCS(N)(=O)=O)cc1 2.24%, CCc1ccc(S(=O)(=O)NCC(O)COc2ccc(OC)cc2)cc1 (stereo not drawn) 1.57%, O=C(Oc1coc(CSc2ncccn2)cc1=O)c1ccccc1[N+](=O)[O-] 18.4%, Cc1ccc2c3c(c(SCC(=O)Nc4nccs4)nc2c1)CCCC3 -1.03%, Cn1c(-c2ccccc2[N+](=O)[O-])[n+](C)c2ccccc21 11.2%, Cc1cc(/C=C2\C(=N)N3N=C(CC(=O)N4CCOCC4)SC3=NC2=O)c(C)n1-c1ccccc1 11.9%, CCOC(=O)C1CC2CC(C1)CN(C(=O)C1CCCCC1)C2 (stereo not drawn) 1.74%, C/C(=N\Nc1ccc([N+](=O)[O-])cc1)c1ccc(O)cc1 23.8%, O=[N+]([O-])c1ccccc1N=Nc1ccc(O)cc1 16.2%, [O-]/C(=C(\C(=S)NCc1ccco1)[n+]1ccccc1)c1ccccc1Br 20.6%, CS(=O)(=O)c1ccc(Cl)c(NC(=O)CCNC(=O)c2ccco2)c1 1.63%, CC(C)c1nnc(NC(=O)CCC(=O)N2CCC(Cc3ccccc3)CC2)s1 16.2%, CC(C)CN1C(=O)c2ccc(C(=O)Nc3ccccn3)cc2C1=O 3.11%, C=CCN1CC(c2nc3ccccc3n2CCOc2ccccc2)CC1=O (stereo not drawn) -0.56%, CN(CC(=O)Nc1ccc(N2CCOCC2)cc1)CC(=O)Nc1ccc(N2CCOCC2)cc1 21.6%, CN(C)/N=C/c1ccc(N2CCOCC2)cc1 16.2%, CN(C)C(CNc1ccc(S(C)(=O)=O)cc1[N+](=O)[O-])Cc1ccccc1 (stereo not drawn) -5.33%, CCOC(=O)/C(C#N)=C/Nc1ccccc1NS(=O)(=O)c1ccc(C)c(C)c1 9.42%, CNC(=S)Nc1cc2oc3ccccc3c2cc1OC 18.4%, COc1cc2c(cc1NC(=S)Nc1cccc3ccccc13)oc1ccccc12 29.9%, CN(C)/C=C(\C#N)C(N)=C(C#N)C#N -3.37%, N#CC(=Cc1ccc(O)cc1)C(N)=C(C#N)C#N 8.06%, O=C(N/N=C/C1CC=CCC1)c1cc(Br)ccc1O (stereo not drawn) 1.73%, CC(=O)O[C@@H]1[C@H]2[C@@H](C[C@@H](C)[C@@H]3C=CC(=O)[C@@]13C)OC(=O)[C@@H]2C 11.5%, C=C1C(=O)O[C@@H]2C[C@@H](C)[C@@H]3C=CC(=O)[C@@]3(C)[C@@H](OC(C)=O)[C@H]12 35.6%, CCOc1cc(/C=C(\C#N)C(N)=O)ccc1OCc1c(C)no[n+]1[O-] 10.9%, COc1ccccc1Oc1ccc(NC(=O)c2ccc(Cl)cc2)cc1 6.92%, CS(=O)(=O)c1ccc(N)cc1 -0.19%, CS(=O)(=O)c1ccc2nc(N)sc2c1 0.3%, CC(C)OC(=O)NC(Nc1ccccc1C(=O)O)(C(F)(F)F)C(F)(F)F 6.18%, Cc1ccc(C(=O)N[C@H](C(=O)Nc2sccc2C(N)=O)C(C)C)cc1 -5.98%, COc1ccc(OCc2nn3c(-c4cccc(OC)c4)nnc3s2)cc1 8.77%, O=C1/C(=C/c2cccnc2)SC(=S)N1Nc1ccccc1 29.5%, O=C(O)c1ccc(/C=C2\SC(=S)N(Nc3ccccc3)C2=O)cc1 32.2%, CC(/C=N/NC(=O)c1sc(N)nc1C)=C\c1ccccc1 17.8%, Cc1ccc(-c2ccc(/C=C3/NC(=O)NC3=O)o2)cc1[N+](=O)[O-] 28.5%, CC1=C(C#N)C(=O)NC(=O)/C1=C\c1ccc(-c2cc(C)c(C)cc2[N+](=O)[O-])o1 17.5%, CC1=C(C#N)C(=O)NC(=O)/C1=C\c1ccc(-c2ccc(C)cc2[N+](=O)[O-])o1 33.3%, Cc1cc(C(=O)O)ccc1-c1ccc(/C=C2\NC(=O)N(Cc3ccc(F)cc3)C2=O)o1 37.5%, O=[N+]([O-])c1ccccc1-c1ccc(/C=N/n2cnnc2)o1 14.3%, NS(=O)(=O)c1ccc(-c2ccc(/C=C3\C(=O)Nc4cc(Cl)ccc43)o2)cc1 -8.34%, O=C(COc1cccc(NC(=O)c2ccccc2)c1)c1ccccc1 5.06%, CCN(C(=O)CN1CCOCC1)c1c(N)n(Cc2ccccc2)c(=O)[nH]c1=O 7.23%, Cc1ccc(S(=O)(=O)NCCNC(=O)CN2CCCC2)cc1 0.78%, CC1(C)CC(=O)N(CC(=O)N2CCN(c3ncccn3)CC2)c2ccccc2S1(=O)=O -1.17%, O=C(NNc1c(Cl)cccc1Cl)c1c(F)cccc1Cl 9.15%, COC(=O)[C@@]12CCCN1[C@H](c1ccc(-c3ccc(F)cc3)cc1)[C@H]1C(=O)N(C)C(=O)[C@H]12 5.03%, Cc1ccc(S(=O)(=O)NC(=O)N(CCC#N)Cc2ccccc2)cc1 10.3%, CC(C)(C)/C(O)=C/c1nc2ccccc2oc1=O 29.2%, Cc1ccc(/C(O)=C/c2nc3cc(C)ccc3oc2=O)cc1 14.5%, COc1ccc(-c2nc(NC(=O)CSCCO)sc2C)cc1 22.1%, O=S1(=O)N=C(SCCO)c2ccccc21 -3.68%, O=C1C(O)=C(O)C(=O)c2ccccc21 5.58%, CCOc1ccc(NC(=S)N(CCN2CCOCC2)Cc2ccc3c(c2)CCCN3CC)cc1 18.7%
